Compound activity: PubChem BioAssay, several laboratories
Compounds with a hit are over-represented: about 12% of the library has one in this group of screens.
WT yeast gro inh: growth inhibition of WT yeast, mitochondrial fusion screen. inhibition, % at 10 µM. hit rate 2.1% among 190,000. AID 1362. mitochondrial fusion phenotypic screen, WT strain; in the data active = inhibition above about 58%; tested in S. cerevisiae
L major viab: Leishmania major promastigote growth inhibition | Leishmania major promastigotes, resazurin fluorescence viability | inhibition, % at 10 µM | hit rate 9% among 200,000 | AID 1063; in the data active = inhibition above about 50%;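 note: promastigotes grown with compound for 44 hours at 28 °C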
CHOP inh: inhibitors of CHOP induction in ER stress response | AID 2732 | inhibition, % at 10 µM | hit rate 3.8% among 220,000 | CHO-K1 CHOP-promoter luciferase, tunicamycin-induced, 15-18 h;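 active = compounds that reduced the stress-induced luciferase reporter signal by more than about 70% of percent inhibition, limit read from the data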;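 note: 0% = tunicamycin plus vehicle and 100% = wells without tunicamycin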
Arbovirus inh: blocks arbovirus infection. arbovirus infection cell-based antiviral screen. inhibition, % at 10 µM. hit rate 0.37% among 200,000. AID 1251; in the data active = inhibition above about 30%
Starred values were filed as active, the others as inactive; · = not tested or not shown.

SMILES	WT yeast gro inh	L major viab	CHOP inh	Arbovirus inh
Cc1ccc(CCc2nnc(SCC(=O)Nc3cccc(Cl)c3)n2-c2ccccc2)o1	-5	-1	85*	1
Cc1ccc(CC(NC(=O)c2ccccc2)C(=O)NC(C)C(=O)O)cc1 (centres undefined)	23	84*	-1	3
CCc1cccc(C)c1NC(=O)C1CCN(C(=O)c2ccc([N+](=O)[O-])cc2)CC1	6	2	13	12
CCCc1nc(SC2CCCC2)c2c(=O)n(C)c(=O)n(C)c2n1	54	4	75*	-40
C=CCNC(=S)/N=c1/ccccn1CCC	·	·	2	·
COc1ccc(C2C3=C(CCCC3=O)Nc3ccc4ncccc4c32)cc1OC (centres undefined)	-7	75*	-12	4
Cc1cc(C)cc(-n2c3nc4ccccc4nc3c3c(=O)n(Cc4ccco4)cnc32)c1	6	21	103*	2
O=C(CSCC(=O)OCn1nnc2ccccc2c1=O)Nc1ccc(Cl)cc1	70*	-5	-11	1
COc1cccc(Oc2cn[nH]c2-c2ccc(O)cc2O)c1	-4	75*	·	-3
CCC(C)C(=O)Nc1nc(C)c(-c2csc(Nc3cc(Cl)ccc3OC)n2)s1 (centres undefined)	24	43	49	12
CCOC(=O)C1(Cc2cccc(F)c2)CCN(Cc2cnn(CC)c2C)CC1	-6	69*	2	-4
CCN(Cc1ccncc1)C(=O)c1cc(Br)cc(Br)c1O	-16	0	21	3
Cc1cc(-c2ccccc2)nc(-c2ccccc2)c1C	78*	17	23	8
Cc1cccc(S(=O)(=O)N2CCC(CO)(Cc3ccccc3)CC2)c1	6	5	9	9
COc1ccc2c(c1)-c1nc(/N=C/c3ccc(O)cc3)sc1CC2	32	-3	1	10
COc1cc2c(=O)n(CCC(=O)NCC3CCCO3)c(=O)n(CC(=O)c3ccc(Cl)cc3)c2cc1OC (centres undefined)	13	5	-3	3
COc1ccc2oc(=O)c(-c3nnc(NCc4ccco4)s3)cc2c1	-4	45	-21	-23
Cc1ccc2nc(Cl)c(/C=N/NC(=O)c3ccccc3O)cc2c1	62*	-11	6	-2
COc1ccc(CCNC(=S)Nc2cc(C)ccc2C)cc1	63*	9	39	8
C[C@@H]1NC(=O)c2cc([N+](=O)[O-])cc(I)c2OCC[C@@H](C(=O)NC(CC(=O)O)C(N)=O)NC(=O)[C@H](CC(N)=O)NC1=O (some centres undefined)	-4	-4	-15	-2
COc1cccc(-n2nnnc2SCC(=O)N2CCCc3ccccc32)c1	2	14	70*	10
Cc1ccccc1NC(=S)N1CCCN(Cc2ccc(F)cc2)C1	1	86*	8	7
S=C(NCc1ccco1)N1CCN(c2ccccc2Cl)CC1	72*	-9	8	0
Cc1ccc2nc(NC(=O)C(NS(=O)(=O)c3cccc4nsnc34)C(C)C)sc2c1 (centres undefined)	14	96*	70	-24
O=C(Nc1ccc(O)cc1)c1ccc2c(c1)C(=O)N(Cc1ccco1)C2=O	-5	61*	18	13
SMILES	WT yeast gro inh	L major viab	CHOP inh	Arbovirus inh
CC(=O)c1cccc(NC(=O)c2ccc(Br)o2)c1	3	14	32	-3
O=C(CN1CCN(c2ccccn2)CC1)Nc1cccc(S(=O)(=O)N2CCCC2)c1	1	15	-8	8
Cn1nc(-c2ccc(Cl)cc2)c2cc(C(=O)NCCCN3CCCC3)sc21	17	100*	33	-27
O=C(NCCc1c[nH]c2ccccc12)/C(=C\c1ccco1)NC(=O)c1ccco1	3	56*	-15	-1
CN(C)c1ccc(P(=O)(Nc2cccc(C(F)(F)F)c2)N2CCOCC2)c(NC(=O)c2cccs2)c1 (centres undefined)	9	59*	50	7
Nc1nc(/C=C/c2ccc(F)cc2)nc(-c2ccccc2O)n1	4	36	80*	3
Cc1ccc(-n2c3c(cc(C(=O)NCc4ccco4)c2=O)C(=O)CC(C)(C)C3)cc1	12	51*	21	2
CC(C)CNC(=O)c1cccc(NC(=O)COc2ccc([N+](=O)[O-])cc2)c1	13	4	23	-1
CCOC(=O)NCc1ccc(S(=O)(=O)Nc2ccccc2C)cc1	10	3	5	0
COc1ccc(NS(=O)(=O)c2cc(NC(=O)CNC(=O)c3cccc(OC)c3)ccc2C)cc1	-4	61*	8	4
Cc1ccc(O)c(C(=O)CC(=O)c2ccccc2Cl)c1	55	95*	103*	-15
CC(C)Sc1nnc([C@H](Cc2c[nH]c3ccccc23)NC(=O)OC(C)(C)C)o1	21	6	60	4
Fc1ccccc1Cn1c2[n+](c3ccc(C(F)(F)F)cc31)CCCCC2	14	14	3	2
O=C(Cc1c(Sc2ccccc2)c2ccccc2n1Cc1ccccc1)NCCO	17	58*	12	-12
CCOC(=O)c1c(-c2ccccc2)csc1NC(=O)c1ccc(S(=O)(=O)N2CCOCC2)cc1	12	9	26	2
Cc1nc([N+](=O)[O-])c(C(=O)OCc2ccccc2C#N)n1C	-8	5	-6	-1
